The values that follow come from PubChem BioAssay (NCI).

The nature of experiment [1]: NCI Yeast Anticancer Drug Screen. Data for the rad50 strain (AID 155).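 Also: 0% = growth of vehicle-only cultures of the same strain.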 Conditions: S. cerevisiae rad50 strain growth inhibition, stronger effect = higher value. In short, it runs like this: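 Relative growth inhibition (compound vs vehicle) was measured in yeast with a defined repair-gene alteration.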
Experiment [2] can be described thus: NCI Yeast Anticancer Drug Screen. Data for the mec2-1 strain (AID 157). As to conditions: S. cerevisiae mec2-1 strain, stronger effect = higher value. In outline: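 Compounds were applied to mec2-1 yeast cells. Their growth was then compared with that of vehicle-treated cultures to give growth inhibition.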
The nature of experiment [3]: NCI Yeast Anticancer Drug Screen. Data for the sgs1 mgt1 strain (AID 161).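 Also: 0% = growth of cultures given vehicle only.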 As to conditions: S. cerevisiae sgs1 mgt1 strain, stronger effect = higher value. In short, it runs like this: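 This yeast growth screen uses a strain with defined DNA-repair lesions; compound-treated growth is compared with vehicle-treated growth.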
A short description of experiment [4]: NCI Yeast Anticancer Drug Screen. Data for the cln2 rad14 strain (AID 165).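 Also: 0% = growth equal to vehicle treated cultures.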 As to conditions: S. cerevisiae cln2 rad14 strain, stronger effect = higher value. In outline: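 Strain: cln2 rad14 yeast, altered in cell cycle control and DNA damage repair. Read-out: growth inhibition vs vehicle.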
The nature of experiment [5]: NCI Yeast Anticancer Drug Screen. Data for the bub3 strain (AID 167). Conditions: S. cerevisiae bub3 mutant strain, stronger effect = higher value. In short, it runs like this: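 Screening used yeast with an engineered genetic alteration affecting cell cycle control. Compound-exposed cultures were compared with vehicle cultures, and reduced growth was taken as inhibition.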
Experiment [6] in a line: NCI Yeast Anticancer Drug Screen. Data for the mlh1 rad18 strain (AID 175). As to conditions: S. cerevisiae mlh1 rad18 strain growth inhibition, stronger effect = higher value. In short, it runs like this:
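A repair-deficient yeast strain is exposed to test compound, and growth is scored relative to vehicle-treated controls.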

[7] abbreviates: at 5.0 µM (retest, dose inferred, filed as 0.5).
[8] abbreviates: at 50.0 µM (retest, dose inferred, filed as 5.0).

About 79,000 compounds went through this panel and 15% of them were active in at least one assay; those are over-represented in the sample as a whole. Unmarked numbers belong to inactive results. Active and inactive are the calls of the source. Rule as the data show it: active = growth inhibition above about 70%; inactive = the rest.

As to `CC(/C=C/C(O)=C1/C(=O)CNC1=O)=C\[C@@H](C)[C@H]1O[C@@]2(C)O[C@H](C(=O)[C@@H]3O[C@@]32C)[C@@H]1C`, the growth inhibition in experiment [1] (setting [7]) was 98% (active); in experiment [1] (setting [8]), 99% (active); in experiment [1] (at 50.0 µM), 91.8% (active); in experiment [2] (setting [7]) it was 99% (active); in experiment [2] (setting [8]) it was 99% (active); in experiment [2] (at 50.0 µM), 94.5% (active). Besides, the growth inhibition was 98% (active) in experiment [3] (setting [7]); 98% (active) in experiment [3] (setting [8]); 94.2% (active) in experiment [3] (at 50.0 µM); 97% (active) in experiment [4] (setting [7]); 95% (active) in experiment [4] (setting [8]); 90.8% (active) in experiment [4] (at 50.0 µM). Further, the growth inhibition in experiment [5] (setting [7]) was 98% (active); in experiment [5] (setting [8]), 99% (active); in experiment [5] (at 50.0 µM) it was 93.4% (active); in experiment [6] (setting [7]), 98% (active); in experiment [6] (setting [8]), 98% (active); in experiment [6] (at 50.0 µM), 90.3% (active).

Turning to `COc1ccc2c(c1)CCC(N1CCCC(O)C1)C2` (configuration not stated), the growth inhibition in experiment [1] (setting [7]) was 13%; in experiment [1] (setting [8]), 98% (active); in experiment [1] (at 50.0 µM), 48.9%; in experiment [2] (setting [7]), 12%; in experiment [2] (setting [8]), 99% (active); in experiment [2] (at 50.0 µM), 56%. Also, the growth inhibition in experiment [3] (setting [7]) is 12%; in experiment [3] (setting [8]), 98% (active); in experiment [3] (at 50.0 µM) it was 87.2% (active); in experiment [4] (setting [7]), 25%; in experiment [4] (setting [8]) it was 99% (active); in experiment [4] (at 50.0 µM) it was 23.2%. Besides, the growth inhibition in experiment [5] (setting [7]) was 11%; in experiment [5] (setting [8]), 99% (active); in experiment [5] (at 50.0 µM) it was 91.2% (active); in experiment [6] (setting [7]), 14%; in experiment [6] (setting [8]), 98% (active); in experiment [6] (at 50.0 µM) it was 71.4% (active).

Take `O=C1/C(=C/c2ccccc2Cl)COc2ccccc21`: the growth inhibition is 30% in experiment [1] (setting [7]); 97% (active) in experiment [1] (setting [8]); 91.5% (active) in experiment [1] (at 50.0 µM); -15% in experiment [2] (setting [7]); 98% (active) in experiment [2] (setting [8]); 93.9% (active) in experiment [2] (at 50.0 µM). Besides, the growth inhibition was 15% in experiment [3] (setting [7]); 97% (active) in experiment [3] (setting [8]); 90.7% (active) in experiment [3] (at 50.0 µM); 20% in experiment [4] (setting [7]); 97% (active) in experiment [4] (setting [8]); 90.8% (active) in experiment [4] (at 50.0 µM). The growth inhibition is 32% in experiment [5] (setting [7]); 98% (active) in experiment [5] (setting [8]); 90.7% (active) in experiment [5] (at 50.0 µM); -25% in experiment [6] (setting [7]); 97% (active) in experiment [6] (setting [8]); 90.2% (active) in experiment [6] (at 50.0 µM).

For `O=C1CN(/N=C\c2ccc([N+](=O)[O-])o2)C(=O)N1`, the growth inhibition in experiment [1] (setting [7]) was 11%; in experiment [1] (setting [8]), 48%; in experiment [1] (at 50.0 µM) it was 56.5%; in experiment [2] (setting [7]), 4%; in experiment [2] (setting [8]) it was 29%; in experiment [2] (at 50.0 µM) it was 15.2%. Besides, the growth inhibition in experiment [3] (setting [7]) is 2%; in experiment [3] (setting [8]), 39%; in experiment [3] (at 50.0 µM), 41%; in experiment [4] (setting [7]) it was -5%; in experiment [4] (setting [8]), 18%; in experiment [4] (at 50.0 µM) it was -8.35%. Moreover, the growth inhibition in experiment [5] (setting [7]) is 3%; in experiment [5] (setting [8]), 26%; in experiment [5] (at 50.0 µM) it was 27.5%; in experiment [6] (setting [7]), 19%; in experiment [6] (setting [8]), 65%; in experiment [6] (at 50.0 µM), 69.8%.

Regarding `O=C(C(=S)c1ccccc1)N(Cc1ccccc1)Cc1ccccc1`, the growth inhibition in experiment [1] (setting [7]) was -2%; in experiment [1] (setting [8]), 44%; in experiment [1] (at 50.0 µM) it was 79.3% (active); in experiment [2] (setting [7]), 1%; in experiment [2] (setting [8]) it was 25%; in experiment [2] (at 50.0 µM), 88.9% (active). Also, the growth inhibition in experiment [3] (setting [7]) is 0%; in experiment [3] (setting [8]) it was 48%; in experiment [3] (at 50.0 µM), 95.9% (active); in experiment [4] (setting [7]), 0%; in experiment [4] (setting [8]) it was 27%; in experiment [4] (at 50.0 µM), 59.4%. The growth inhibition in experiment [5] (setting [7]) is 4%; in experiment [5] (setting [8]) it was 41%; in experiment [5] (at 50.0 µM), 93.8% (active); in experiment [6] (setting [7]), 2%; in experiment [6] (setting [8]), 50%; in experiment [6] (at 50.0 µM), 94.4% (active).

On to `CCN(CC)CCNc1c(OC)cc(C)c2sc3ccccc3c(=O)c12`, for which the growth inhibition in experiment [1] (setting [7]) is 8%; in experiment [1] (setting [8]), 75% (active); in experiment [1] (at 50.0 µM), 81.2% (active); in experiment [2] (setting [7]) it was 6%; in experiment [2] (setting [8]) it was -1%; in experiment [2] (at 50.0 µM), 39.5%. Also, the growth inhibition in experiment [3] (setting [7]) is 0%; in experiment [3] (setting [8]) it was 66%; in experiment [3] (at 50.0 µM) it was 82.8% (active); in experiment [4] (setting [7]), 1%; in experiment [4] (setting [8]), 39%; in experiment [4] (at 50.0 µM), 33.1%. Also, the growth inhibition in experiment [5] (setting [7]) is 1%; in experiment [5] (setting [8]), 33%; in experiment [5] (at 50.0 µM), 57%; in experiment [6] (setting [7]), 4%; in experiment [6] (setting [8]) it was 86% (active); in experiment [6] (at 50.0 µM), 94% (active).

As for `CCC(Cl)COP(=O)(OCC(Cl)CC)OC(c1ccc(Cl)c(Cl)c1)P(=O)(OCC(Cl)CC)OCC(Cl)CC` (configuration not stated), the growth inhibition was 8% in experiment [1] (setting [7]); 23% in experiment [1] (setting [8]); 55% in experiment [1] (at 50.0 µM); 14% in experiment [2] (setting [7]); 11% in experiment [2] (setting [8]); 91.2% (active) in experiment [2] (at 50.0 µM). Further, the growth inhibition in experiment [3] (setting [7]) is -1%; in experiment [3] (setting [8]), 7%; in experiment [3] (at 50.0 µM), 93% (active); in experiment [4] (setting [7]), -10%; in experiment [4] (setting [8]), 1%; in experiment [4] (at 50.0 µM), 76.2% (active). Further, the growth inhibition is -3% in experiment [5] (setting [7]); 9% in experiment [5] (setting [8]); 55.6% in experiment [5] (at 50.0 µM); 7% in experiment [6] (setting [7]); 37% in experiment [6] (setting [8]); 85.7% (active) in experiment [6] (at 50.0 µM).

In the case of `O=C1C(=O)c2ccccc2C(O)=C1C(c1ccccc1)c1ccccc1`, the growth inhibition in experiment [1] (setting [7]) was 42%; in experiment [1] (setting [8]), 82% (active); in experiment [1] (at 50.0 µM), 53.5%; in experiment [2] (setting [7]), 39%; in experiment [2] (setting [8]) it was 85% (active); in experiment [2] (at 50.0 µM), 66%. Further, the growth inhibition in experiment [3] (setting [7]) was 57%; in experiment [3] (setting [8]) it was 91% (active); in experiment [3] (at 50.0 µM), 82.5% (active); in experiment [4] (setting [7]) it was 27%; in experiment [4] (setting [8]), 83% (active); in experiment [4] (at 50.0 µM) it was 58.2%. For the same compound, the growth inhibition in experiment [5] (setting [7]) is 18%; in experiment [5] (setting [8]) it was 83% (active); in experiment [5] (at 50.0 µM) it was 60.6%; in experiment [6] (setting [7]) it was 54%; in experiment [6] (setting [8]) it was 90% (active); in experiment [6] (at 50.0 µM) it was 62%.

For `CC#CCCCCOC(=O)c1cc([N+](=O)[O-])cc([N+](=O)[O-])c1`, the growth inhibition in experiment [1] (setting [7]) was 97% (active); in experiment [1] (setting [8]), 99% (active); in experiment [1] (at 50.0 µM), 99.5% (active); in experiment [2] (setting [7]), 99% (active); in experiment [2] (setting [8]), 100% (active); in experiment [2] (at 50.0 µM), 99.6% (active). In addition, the growth inhibition is 98% (active) in experiment [3] (setting [7]); 99% (active) in experiment [3] (setting [8]); 99.6% (active) in experiment [3] (at 50.0 µM); 90% (active) in experiment [4] (setting [7]); 99% (active) in experiment [4] (setting [8]); 99.4% (active) in experiment [4] (at 50.0 µM). The growth inhibition in experiment [5] (setting [7]) is 98% (active); in experiment [5] (setting [8]), 99% (active); in experiment [5] (at 50.0 µM) it was 99.7% (active); in experiment [6] (setting [7]), 98% (active); in experiment [6] (setting [8]), 99% (active); in experiment [6] (at 50.0 µM) it was 99.4% (active).
